Reference: PubChem BioAssay (NCI)
About 83,000 compounds went through this panel and 20% of them were active in at least one assay; those are over-represented in the sample as a whole.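 Note: values are percent growth. 100 is the growth of untreated cells, values between 100 and 0 indicate rising inhibition; between -100 and 0 indicates cell death.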 Active and inactive are the calls of the source. How the source made its calls: active means growth percent below 10; inactive means the rest.

system: IGROV1 ovarian; assay: NCI-60 one-dose screen, 48 h (100 = growth as untreated, 0 = no growth, -100 = all killed); conditions: 10 µM unless noted

Structure (SMILES)	growth
COc1cc(-c2cc3ncccc3c3nc(OCCN(C)C)c4cccnc4c23)cc(OC)c1OC	9.72% (active)
CN(C)CCCC1(c2ccc(F)cc2)OCc2cc(-c3ccc(C(F)(F)F)nc3)ccc21 (stereo not drawn)	66.5% (inactive)
Cn1cc(-c2csc(-c3cn(CCNC(=O)OC(C)(C)C)c4ccccc34)n2)c2cccnc21	64.7% (inactive)
N#CC1=C(N)Oc2c(c(N)nn2-c2ccccc2)C1c1ccc(Cl)cc1Cl (stereo not drawn)	101% (inactive)
CCN1CCN(C(=O)[C@]23CC[C@@H](C)[C@H](C)[C@H]2C2=CC[C@@H]4[C@@]5(C)C/C(=C/c6cccc(OC)c6OC)C(=O)C(C)(C)[C@@H]5CC[C@@]4(C)[C@]2(C)CC3)CC1	60.7% (inactive)
Cc1csc(Nc2nc(-c3ccc(Cl)cc3)nc(C(Cl)(Cl)Cl)n2)n1	102% (inactive)
COc1ccc(/C=C(\C#N)c2cc3ccccc3n2S(C)(=O)=O)cc1	74% (inactive)
Cc1cc(Cl)c2c(N(C)C)cccc2n1	88.2% (inactive)
O=C1c2ccccc2NC(c2cn(-c3ccccc3)nc2-c2cccs2)N1Cc1ccccc1 (stereo not drawn)	69.3% (inactive)
COCCNC1=C(Cl)C(=O)c2ccccc2C1=O	126% (inactive)
Oc1ccc(Nc2ccccc2)cc1	101% (inactive)
COC(=O)[C@]12CC[C@@H](C)[C@H](C)[C@@H]1C1=CC[C@@H]3[C@@]4(C)C[C@@H](OC(C)=O)[C@H](OC(C)=O)[C@@](C)(COC(C)=O)[C@@H]4[C@H](O)C[C@@]3(C)[C@]1(C)CC2	36.7% (inactive)
Cc1c(C)c2c(c(C)c1NC(=O)CCCCCCC(=O)O)CCC(C)(CCCC(C)CCCC(C)CCCC(C)C)O2 (stereo not drawn)	89.8% (inactive)
